An excerpt weighted towards active compounds, which were near 27% of everything screened.
Cav32 inh – blocks human Cav3.2 T-type calcium channel | O95180 | Cav3.2-expressing cells, Fluo-4 calcium fluorescence FDSS; active compounds read low | B-score at 10 µM | 4% of 100,000 active;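 active = single-dose well whose peak fluorescence ratio is a statistical outlier from its plate by either plate-standardised score or position-corrected B-score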
CYP2C9 activ – activators of human CYP2C9 | P11712 | recombinant CYP2C9, luciferin-H conversion, luminescence; active compounds read high; factor 1 = untreated enzyme, 0 = blocked | activation factor at 5 µM | 1.4% of 96,000 active | AID 1024;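 active = activation factor of 2 or more for CYP2C9 at a 5 µM dose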;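 also: 0 = sulfaphenazole-blocked wells and 1 = vehicle-only wells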
CYP2C9 inh – human CYP2C9 inhibition; P11712; CYP2C9 Supersomes, luciferin-H conversion, luminescence; inhibition, % at 5 µM; 20% of 96,000 active;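 active = blocking of liver enzyme CYP2C9 beyond about 50% at 5 µM, limit read from the data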
CYP2C19 activ – cytochrome P450 2C19 (human) activation; 96,000 tested, under 10 active; recombinant CYP2C19, luciferin-H EGE luminescence; active compounds read high; 0 = fully inhibited enzyme, 1 = untreated enzyme; activation factor at 5 µM; AID 1025;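 active = activation factor of at least 2 at 5 µM in the primary screen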;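 also: 0 = wells with 2.5 mM tranylcypromine and 1 = vehicle-only wells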
CYP2C19 inhib – inhibitors of human CYP2C19; AID 778; CYP2C19 Supersomes, luciferin-H EGE luminescence, 30 min; inhibition, % at 5 µM; 21% of 96,000 active; P33261;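 active = CYP2C19 inhibition above a set limit at 5 µM in the primary screen, cut at about 50% in these data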;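 also: plate controls were negative control wells for no effect and 2.5 mM tranylcypromine positive control for full effect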
Numbers without * were called inactive; nt = no result given.

SMILES	Cav32 inh	CYP2C9 activ	CYP2C9 inh	CYP2C19 activ	CYP2C19 inhib
Cc1cc(C)c(NC(=O)Cn2c(=O)n(Cc3ccco3)c(=O)c3ccccc32)c(C)c1	-0.26	0.8	16	0.8	19
COc1cc(OC)c(C2=NOC(C(=O)N3CCCc4ccccc43)C2)cc1Cl (stereo unspecified)	-1.8	1.1	-8	0.7	30
Cc1cc2c(c(=O)o1)C(CC(C)C)C(C#N)=C(N)O2 (stereo unspecified)	0.15	0.4	63*	0.8	24
CCOC(=O)C1CCN(C(=O)c2cnn3c(C)cc(C)nc23)CC1	0.4	0.9	13	1	4
O=C(OCC(=O)N1CCCCC1)c1c[nH]c(=O)[nH]c1=O	-0.36	0.1	89*	1	1
O=C(Nc1ccccc1Cl)ON=C1c2ccccc2-c2ccccc21	-1.1	0.2	78*	0.7	30
CCc1ccc(-c2cc(C(=O)Nc3c(C)n(C)n(-c4ccccc4)c3=O)c3ccccc3n2)s1	-4.3*	0.6	41	0.5	51*
O=C(c1ccco1)N1CCN(C(=O)C(Sc2ccccc2)c2ccccc2)CC1 (stereo unspecified)	-0.2	0.2	83*	0.2	78*
CCOc1ccccc1Nc1nc(-c2sc(NC(=O)c3ccccc3)nc2C)cs1	-0.041	0.5	48	0.9	10
Cc1ccc(N2C(=O)CSC23C(=O)Nc2ccccc23)cc1 (stereo unspecified)	-0.73	0.6	42	0.2	79*
Cc1ccc(C2CC(=O)Nc3cc4c(cc32)OCO4)o1 (stereo unspecified)	-0.58	0.7	26	0.2	84*
COC(=O)c1cn(C(C)C(=O)NCc2ccco2)c2ccccc12 (stereo unspecified)	0.62	0.7	31	0.4	59*
O=C(c1ccc2ccccc2c1)N1CCN(c2ccccc2)CC1	-2.4	1.1	-9	0.4	62*
CC1=C(OC(=O)c2ccccc2)C(C)(C)C(c2ccccc2)OC1=O (stereo unspecified)	0.42	0.7	28	0.6	40
CC(C)c1ccc(NC(=O)C(c2ccc3c(c2)OCO3)N2CCN(C(=O)c3ccco3)CC2)cc1 (stereo unspecified)	-5.2*	0.9	14	1	-2
COC(=O)C(Cc1cnc(Cl)s1)(C(=O)OC)c1ccc([N+](=O)[O-])cc1[N+](=O)[O-]	-0.52	0.3	67*	0.2	79*
Cc1ccc(OCC(O)CNS(=O)(=O)c2ccccc2C(=O)N2CCCCC2)cc1 (stereo unspecified)	-1.4	0.5	47	0.8	17
O=C(CN1C(=O)CSC1=O)c1ccccc1	0.12	0.9	13	1	1
CN(C)S(=O)(=O)c1ccc(C(=O)NCc2cccs2)cc1	0.85	0.7	29	0.7	31
Cc1cc(C)c2c(=O)[nH]c(SCC(=O)Nc3ccc(N(C)C)cc3)nc2n1	0.058	0.4	58*	0.6	42
CCO[C@H]1OC(C(=O)O)=C[C@@H](c2ccccc2)[C@@H]1CCCO	1.3	nt	nt	nt	nt
COc1cc(C(=O)NC2CCCNC2)cc(OC)c1OC (stereo unspecified)	0.24	nt	nt	nt	nt
O=C1c2ccccc2C(Nc2ccc(Cl)cn2)N1c1cccnc1 (stereo unspecified)	-0.47	0.8	25	0.2	85*
Cc1cc(NC(=O)Cn2nc(C(F)(F)F)c3c2CCC3)n(-c2ccccc2)n1	-1.6	0.4	62*	0.2	80*
CCc1c(C(=O)N2CCN(c3ccccc3F)CC2)[nH]c(C)c1C(C)=O	1.1	0.8	21	0.6	43
SMILES	Cav32 inh	CYP2C9 activ	CYP2C9 inh	CYP2C19 activ	CYP2C19 inhib
COc1ccc(OC)c(S(=O)(=O)NCc2csc(-c3ccccc3)n2)c1	1.1	0.6	37	0.4	62*
COc1cccc(C2/C(=C(\O)c3ccc(OC)c(OC)c3)C(=O)C(=O)N2c2cc(C)on2)c1 (stereo unspecified)	1	1.1	-11	1.1	-13
CC(NC(=O)CC12CC3CC(CC(C3)C1)C2)C(=O)O (stereo unspecified)	-3.5*	1.2	-22	1.2	-16
O=C(c1ccc(Cn2c(=O)[nH]c3ccccc3c2=O)cc1)N1CCN(c2ccc(Cl)cc2)CC1	-2.9	0.8	23	0.5	50
C=C(C)c1cccc(C(C)(C)NC(=O)Nn2cnnc2)c1	-0.71	0.5	50*	0.3	73*
Cc1ccccc1NC(=O)C1CCCN(S(=O)(=O)c2cccc3cccnc23)C1 (stereo unspecified)	1.3	1.5	-45	0.9	11
CCn1c(-c2ccccc2)c[nH]c1=S	1.3	0.7	31	0.4	58*
Cc1ccc(-c2c(C#N)c(N)n(-c3ccc(C)cc3)c(=O)c2C#N)cc1	0.36	1.1	-9	0.9	10
COC(=O)COc1ccc(S(=O)(=O)NCCC2=CCCCC2)cc1	-2	0.3	69*	0	95*
Cc1sc2ncnc(SC(C)C#N)c2c1C (stereo unspecified)	-0.16	nt	nt	nt	nt
CCOC(=O)C1=C(C)Nc2ncnn2C1c1ccc2c(c1)OCO2 (stereo unspecified)	-0.084	0.4	62*	0.5	50*
CCOP(=O)(c1ccc(N(C)C)cc1)C(O)c1ccccc1 (stereo unspecified)	0.89	1	4	0.7	34
